We go through 18 molecules from ChEMBL document CHEMBL1961873, “Compounds: GSK PKIS; Assays: Nanosyn kinase panel” (2012).

Molecules are shown by their SMILES.

The target of test [1] is Casein kinase I isoform gamma-2 (Homo sapiens) (UniProt P78368). The note with it: at 1 µM.
For test [2], the target named is Casein kinase I isoform gamma-3 (Homo sapiens) (UniProt Q9Y6M4). The note with it: at 0.1 µM.
Test [3] has the same target. Particulars: at 1 µM.
Test [4] deals with Cyclin-dependent kinase 1 (Homo sapiens) (UniProt P06493). Particulars: at 0.1 µM.
Chain of Cyclin-dependent kinase 1 (Homo sapiens) (P06493 whole entry, looked up): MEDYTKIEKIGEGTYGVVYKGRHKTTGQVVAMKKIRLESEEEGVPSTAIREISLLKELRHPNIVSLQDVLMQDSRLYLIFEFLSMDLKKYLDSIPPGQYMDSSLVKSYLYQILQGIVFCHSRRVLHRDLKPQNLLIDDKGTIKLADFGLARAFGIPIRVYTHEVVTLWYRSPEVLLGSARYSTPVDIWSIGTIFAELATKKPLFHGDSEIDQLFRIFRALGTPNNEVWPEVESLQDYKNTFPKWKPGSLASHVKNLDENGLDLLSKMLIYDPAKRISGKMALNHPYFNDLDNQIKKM
Test [5] shares this target. Particulars: at 1 µM.
Test [6] addresses Cyclin-dependent kinase 2 (Homo sapiens) (UniProt P24941). The note with it: at 0.1 µM.
The target is the same in test [7]. The note with it: at 1 µM.
Test [8] has the same target. The note with it: at 0.1 µM. This is another data set of the same source.
The target is the same in test [9]. Particulars: at 1 µM. This is another data set of the same source.
Test [10] has as its target CDK3/Cyclin E (Homo sapiens) (UniProt P24864+Q00526). The note with it: at 0.1 µM.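 Also: reported percentages are mean inhibition values.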

Chain of CDK3/Cyclin E (Homo sapiens) (P24864 whole entry, looked up): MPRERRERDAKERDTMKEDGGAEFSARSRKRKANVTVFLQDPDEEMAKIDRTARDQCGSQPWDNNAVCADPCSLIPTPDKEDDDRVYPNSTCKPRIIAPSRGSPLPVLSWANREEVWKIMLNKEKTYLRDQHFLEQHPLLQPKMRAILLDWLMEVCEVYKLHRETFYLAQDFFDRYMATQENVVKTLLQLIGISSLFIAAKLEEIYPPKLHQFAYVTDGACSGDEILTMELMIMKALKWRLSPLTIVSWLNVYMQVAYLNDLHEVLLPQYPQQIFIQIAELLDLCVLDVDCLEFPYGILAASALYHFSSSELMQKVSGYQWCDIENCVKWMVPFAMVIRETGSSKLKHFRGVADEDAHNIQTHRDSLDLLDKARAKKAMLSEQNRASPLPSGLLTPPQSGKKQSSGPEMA
Chain of CDK3/Cyclin E (Homo sapiens) (Q00526 whole entry, looked up): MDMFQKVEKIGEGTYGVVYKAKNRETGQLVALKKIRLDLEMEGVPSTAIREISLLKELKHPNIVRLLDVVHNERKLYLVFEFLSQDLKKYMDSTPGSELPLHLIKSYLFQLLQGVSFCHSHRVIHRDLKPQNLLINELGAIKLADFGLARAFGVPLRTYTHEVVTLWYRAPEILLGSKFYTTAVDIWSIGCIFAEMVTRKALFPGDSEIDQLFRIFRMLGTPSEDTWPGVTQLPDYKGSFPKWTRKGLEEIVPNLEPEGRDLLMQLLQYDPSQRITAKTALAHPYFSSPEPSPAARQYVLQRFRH
Chain of Casein kinase I isoform gamma-3 (Homo sapiens) (Q9Y6M4 whole entry, looked up, canonical isoform): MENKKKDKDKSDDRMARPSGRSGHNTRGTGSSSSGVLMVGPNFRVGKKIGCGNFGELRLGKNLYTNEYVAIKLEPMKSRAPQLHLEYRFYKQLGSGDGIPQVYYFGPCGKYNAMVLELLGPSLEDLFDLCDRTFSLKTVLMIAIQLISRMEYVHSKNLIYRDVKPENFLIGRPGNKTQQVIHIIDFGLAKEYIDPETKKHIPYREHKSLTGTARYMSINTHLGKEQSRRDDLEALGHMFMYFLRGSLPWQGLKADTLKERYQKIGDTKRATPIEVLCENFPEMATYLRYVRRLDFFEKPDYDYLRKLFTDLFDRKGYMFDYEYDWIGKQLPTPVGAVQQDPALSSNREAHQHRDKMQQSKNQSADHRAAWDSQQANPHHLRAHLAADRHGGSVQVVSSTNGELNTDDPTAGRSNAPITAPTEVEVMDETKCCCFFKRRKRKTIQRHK
Chain of Casein kinase I isoform gamma-2 (Homo sapiens) (P78368 whole entry, looked up, canonical isoform): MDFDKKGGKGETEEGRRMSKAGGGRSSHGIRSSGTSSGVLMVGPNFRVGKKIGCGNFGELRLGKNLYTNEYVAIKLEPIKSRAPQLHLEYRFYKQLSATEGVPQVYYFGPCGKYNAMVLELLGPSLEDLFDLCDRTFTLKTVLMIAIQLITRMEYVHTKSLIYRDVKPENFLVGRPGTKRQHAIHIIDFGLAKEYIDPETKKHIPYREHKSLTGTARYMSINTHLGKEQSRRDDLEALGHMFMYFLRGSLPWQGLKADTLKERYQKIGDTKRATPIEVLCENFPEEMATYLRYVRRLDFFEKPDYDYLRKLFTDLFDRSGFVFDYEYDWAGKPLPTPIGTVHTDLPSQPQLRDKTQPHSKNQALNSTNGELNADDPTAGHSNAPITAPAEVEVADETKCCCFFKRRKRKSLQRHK

For `CN(C)c1cc2c(Nc3ccc4nc(Cc5ccccc5)[nH]c4c3)ncnc2cn1`, the inhibition was 5.2% in test [1]; 3.73% in test [2]; 4.56% in [3]; -0.43% in test [4]; 1.6% in test [5]; 2.83% in test [6]. In addition, the inhibition in [7] came to 6.58%; in test [8] it was 4.49%; in test [9], 5.71%; in [10], 3.16%.

Take `CS(=O)(=O)CCNCc1ccc(-c2ccc3ncnc(Nc4ccc(OCc5ccccc5)c(Cl)c4)c3c2)o1`: the inhibition is 0.01% in [1]; 0.7% in test [2]; -0.59% in [3]; 2.72% in [4]; 3.96% in test [5]; 2.6% in test [6]. The inhibition amounted to 3.73% in test [7], 3.64% in test [8], 4.5% in test [9] and 0.1% in test [10].

In the case of `CCCN1CCC=C(c2ccc(Nc3nc(Nc4ccccc4C(N)=O)c4cc[nH]c4n3)c(C)c2)C1`, the inhibition in [2] came out at 36.1%; in test [3] it was 69.3%; in [4], 2.18%; in test [5] it was 7.53%; in test [6], 5.19%; in [7], 22.5%. For the same molecule, the inhibition was 3.79% in test [8], 28.3% in test [9] and -2.97% in test [10].

`CC(=O)Nc1cccc(C#Cc2cncnc2Nc2ccc(OCc3cccc(F)c3)c(Cl)c2)n1`: the inhibition in [1] was -2.14%; in test [2] it was -0.5%; in test [3], -0.34%; in [4], -0.13%; in [5], -0.16%; in test [6], -1.04%. For the same molecule, the inhibition in [7] was -0.26%; in [8] it was -1.65%; in test [9], -0.18%; in [10] it was 1.2%.

In the case of `c1cnn2ncc(-c3ccnc(Nc4ccc5c(c4)OCCO5)n3)c2c1`, the inhibition in [1] stood at 46.9%; in [2], 6.57%; in test [3] it was 38%; in [4] it was 71.3%; in test [5], 92.9%; in test [6], 65.5%. The results for the inhibition in test [7], in [8] and in test [10] were 86.1%, 73.6% and 36.9%, respectively.

Take `Nc1ncnc2occ(-c3ccc(NC(=O)Nc4cc(C(F)(F)F)cc(C(F)(F)F)c4)cc3)c12`: the inhibition is 1.8% in test [1]; 1.91% in test [2]; 1.31% in test [3]; -0.06% in test [4]; 4.1% in test [5]; 0.86% in test [6]. Besides, the inhibition in test [7] was 2.88%; in test [8], 1.68%; in test [9], 3.96%; in test [10], -1.28%.

`CCn1c(-c2nonc2N)nc2cncc(C(=O)N3CCNCC3)c21`: the inhibition in test [1] was found to be 4.57%; in [2] it was 3.46%; in [3] it was 3.18%; in test [4], 2.63%; in [5] it was 1.24%; in test [6] it was 3.94%. The inhibition in test [7] is 2.62%; in [8], 3.71%; in [9], 3.23%; in test [10], -1.18%.

With `CCn1c(-c2nonc2N)nc2cncc(C(=O)N3CC[C@H](N)C3)c21`, the inhibition in test [1] is 3.73%; in test [2], 2.49%; in test [3], 2.9%; in test [4], 0.41%; in [6], 2.14%; in test [7], -1.11%. Besides, the inhibition in test [8] came to 2.3%; in [9], 5.5%; in [10], 5.34%.

As to `CCn1c(-c2nonc2N)nc2ccncc21`, the inhibition in [1] is 0.81%; in test [2] it was -0.09%; in test [3], 1.21%; in [4], 0.77%; in [5], 1.88%; in [6] it was 1.3%. Besides, the inhibition amounted to 4.47% in test [7], 1.11% in [8], 4.8% in test [9] and 2.26% in [10].

Turning to `Fc1cccc(COc2ccc(Nc3ncnc4sc(-c5cccs5)cc34)cc2Cl)c1`, the inhibition in test [1] is 0.26%; in [2], -0.15%; in test [3], 0.1%; in test [4], 0.75%; in [5], 1.12%; in test [6] it was -0.17%. Besides, the inhibition was 1.85% in [7], 3.98% in [8], 2.92% in test [9] and -0.06% in test [10].

On to `COc1cc2ncn(-c3cc(O[C@H](C)c4ccccc4Cl)c(C(N)=O)s3)c2cc1OC`, for which the inhibition was 2.68% in test [1]; 2.15% in test [2]; 3.1% in test [3]; 0.89% in [4]; 6.45% in test [5]; 2.71% in test [10].

For `O=C1NC(=O)C(c2ccccc2Cl)=C1Nc1cccc(O)c1`, the inhibition in test [1] was found to be 2.79%; in test [2] it was 0.98%; in test [3] it was 1.47%; in test [4], 2.95%; in test [5], 21%; in [6], 3.51%. For the same molecule, the inhibition in [7] came to 20.6%; in [8] it was 3.32%; in [9] it was 18.7%; in test [10], 2.37%.

Turning to `CC(C)=Cc1cccc2c1/C(=N/Nc1ccc(S(N)(=O)=O)cc1)C(=O)N2`, the inhibition in test [1] is 0.64%; in test [2] it was -0.08%; in [3], 2.43%; in test [4] it was 28.7%; in [5] it was 69.7%; in test [6] it was 103%. The inhibition turned out to be 92.4% in [7], 74.1% in [8], 79.3% in test [9] and 68.5% in test [10].

`Cc1ccc(C(=O)NC2CCCCC2)cc1-c1ccc(C(=O)NCC2CC2)cc1`: the inhibition worked out at 2.68% in test [1]; 2.21% in [2]; 2.73% in [3]; 0.67% in test [4]; 0.28% in test [5]; 0.88% in test [6]. In addition, the inhibition was 7.52% in [7], 2.63% in test [8], 3.98% in test [9] and 2.34% in test [10].

As for `Cc1cccc(-c2n[nH]cc2-c2ccc3ncccc3n2)n1`, the inhibition in test [1] is 0.49%; in test [2] it was 0.08%; in [3], 1.59%; in test [4], 0.3%; in test [5] it was 2.06%; in test [6], 0.57%. Besides, the inhibition was -1.61% in test [7], 0.23% in test [8], 0.63% in [9] and 0.85% in [10].

For the molecule `COc1ccccc1Nc1ncc(-c2ccccc2)o1`, the inhibition is 3.85% in test [1]; 3.77% in test [2]; 5.78% in [3]; 0.64% in test [5]; 2.24% in test [6]; 3.34% in [7]. The results for the inhibition in [8], in [9] and in [10] were 1.7%, 4.15% and -1.03%, respectively.

As for `NC(=O)c1ccc(-c2nc(-c3ccccn3)c(-c3ccc4c(c3)OCO4)[nH]2)cc1`, the inhibition was 3.29% in test [1]; 1.05% in [2]; 5.91% in test [3]; 0.26% in [4]; 2.49% in test [5]; 3.35% in test [10].

As to `COc1ccc(COc2ccc(Cc3cnc(N)nc3N)cc2OC)cc1`, the inhibition was 0.05% in test [1]; -0.67% in [2]; 0.85% in [3]; 1.89% in test [4]; 1.42% in test [5]; 2.3% in test [10].

One may read the inhibition as the change of the read-out against control, counted positive when it falls.
